Data reported in PubChem BioAssay (NCATS).
Results filed as inconclusive are left out. Entries that show only a call come without a potency. Calls of active or inactive are those of the source. Calls come from the whole dose curve; as a rule, active = well fitted inhibition curve with a large enough effect; inconclusive = small, poorly fitted or top-dose-only effect; inactive = flat fitted curve, though single readings scatter.

How the values were obtained:
Assay in all cases: qHTS profiling for inhibitors of Plasmodium falciparum proliferation (AID 504749); note: nearly all actives have a fitted effect of over 60% in size
Details in all cases: P. falciparum in erythrocytes, SYBR Green DNA, 72 h; series mostly up to 28.7 µM
ECU = test system: ECU
In short: (§1)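 In a 72 h erythrocytic culture (37 C, humidified, 5% CO2) at 2.5% hematocrit and 0.3% starting parasitemia, compounds were tested; SYBR Green I in detergent lysis buffer stained parasite DNA overnight.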

FAB9 = test system: FAB9
In short: as §1

GB4 = test system: GB4
In short: as §1

HB3 = test system: HB3
In short: as §1

ICS = test system: ICS
In short: as §1

JCK = test system: JCK
In short: as §1

N140 = test system: N140
In short: as §1

P93_24 = test system: P93_24
In short: as §1

P94_40 = test system: P94_40
In short: as §1

PAD = test system: PAD
In short: as §1

PC15 = test system: PC15
In short: as §1

PC26 = test system: PC26
In short: as §1

PC49 = test system: PC49
In short: as §1

SC27B = test system: SC27B
In short: as §1

TAB109 = test system: TAB109
In short: as §1

TAB113 = test system: TAB113
In short: as §1

TAB165 = test system: TAB165
In short: as §1

W2 = test system: W2
In short: as §1
Potency is the fitted concentration of half-maximal effect.

SMILES	Potency (ECU)	Potency (FAB9)	Potency (GB4)	Potency (HB3)	Potency (ICS)	Potency (JCK)	Potency (N140)	Potency (P93_24)	Potency (P94_40)	Potency (PAD)	Potency (PC15)	Potency (PC26)	Potency (PC49)	Potency (SC27B)	Potency (TAB109)	Potency (TAB113)	Potency (TAB165)	Potency (W2)
CCN(CC)CCOC(=O)c1cccnc1	inactive	inactive	inactive	inactive	inactive	inactive	inactive	inactive	inactive	inactive	inactive	inactive	inactive	inactive	inactive	inactive	inactive	inactive
COC(=O)CC[C@H](N)C(=O)O	inactive	inactive	inactive	inactive	inactive	inactive	inactive	inactive	inactive	inactive	inactive	inactive	inactive	inactive	inactive	inactive	inactive	inactive
C[Se]CC[C@H](N)C(=O)O	inactive	inactive	inactive	inactive	inactive	inactive	inactive	inactive	inactive	inactive	inactive	inactive	inactive	inactive	inactive	inactive	inactive	inactive
NC(=S)NS(=O)(=O)c1ccc(N)cc1	inactive	inactive	inactive	inactive	inactive	inactive	inactive	inactive	inactive	inactive	inactive	inactive	inactive	inactive	inactive	inactive	inactive	inactive
Cc1cc(-c2ccc(N=Nc3ccc4c(S(=O)(=O)O)cc(S(=O)(=O)O)c(N)c4c3O)c(C)c2)ccc1N=Nc1ccc2c(S(=O)(=O)O)cc(S(=O)(=O)O)c(N)c2c1O	inactive	inactive	inactive	inactive	inactive	inactive	inactive	inactive	inactive	inactive	inactive	inactive	inactive	inactive	inactive	inactive	inactive	inactive
NCC(O)CC(=O)O (centres undefined)	inactive	inactive	inactive	inactive	inactive	inactive	inactive	inactive	inactive	inactive	inactive	inactive	inactive	inactive	inactive	inactive	inactive	inactive
CCOC(=O)c1c[nH]c2cc(OCC(C)C)c(OCC(C)C)cc2c1=O	89.1 nM (active)	100 nM (active)	60.1 nM (active)	178 nM (active)	79.4 nM (active)	282 nM (active)	141 nM (active)	141 nM (active)	126 nM (active)	158 nM (active)	112 nM (active)	120 nM (active)	141 nM (active)	100 nM (active)	89.1 nM (active)	112 nM (active)	70.8 nM (active)	53.6 nM (active)
O[C@@H]([C@H](O)[C@H](O)CBr)[C@H](O)CBr	inactive	inactive	inactive	inactive	inactive	inactive	inactive	inactive	inactive	inactive	inactive	inactive	inactive	inactive	inactive	inactive	inactive	inactive
NC(N)=O	inactive	inactive	inactive	inactive	inactive	inactive	inactive	inactive	inactive	inactive	inactive	inactive	inactive	inactive	inactive	inactive	inactive	inactive
[O]=[Bi][O][Bi]=[O]	inactive	inactive	inactive	inactive	inactive	inactive	inactive	inactive	inactive	inactive	inactive	inactive	inactive	inactive	inactive	inactive	inactive	inactive
N[C@H](CC(=O)O)C(=O)O	inactive	inactive	inactive	inactive	inactive	inactive	inactive	inactive	inactive	inactive	inactive	inactive	inactive	inactive	inactive	inactive	inactive	inactive
C=CCOc1ccc(CC(=O)O)cc1Cl	inactive	inactive	inactive	inactive	inactive	inactive	inactive	inactive	inactive	inactive	inactive	inactive	inactive	inactive	inactive	inactive	inactive	inactive
O=C(NNCNNC(=O)c1ccncc1)c1ccncc1	inactive	inactive	inactive	inactive	inactive	inactive	inactive	inactive	inactive	inactive	inactive	inactive	inactive	inactive	inactive	inactive	inactive	inactive
CCCCC[C@H](O)/C=C/[C@@H]1[C@H]2C/C(=C/CCCC(=O)O)O[C@H]2C[C@H]1O	inactive	inactive	inactive	inactive	inactive	inactive	inactive	inactive	inactive	inactive	inactive	inactive	inactive	inactive	inactive	inactive	inactive	inactive
CCCC(=O)O	inactive	inactive	inactive	inactive	inactive	inactive	inactive	inactive	inactive	inactive	inactive	inactive	inactive	inactive	inactive	inactive	inactive	inactive
CC1=CC(=O)NS(=O)(=O)O1	inactive	inactive	inactive	inactive	inactive	inactive	inactive	inactive	inactive	inactive	inactive	inactive	inactive	inactive	inactive	inactive	inactive	inactive
Nc1nc(=O)n([C@@H]2CS[C@H](CO)O2)cc1F	inactive	inactive	inactive	inactive	inactive	inactive	inactive	inactive	inactive	inactive	inactive	inactive	inactive	inactive	inactive	inactive	inactive	inactive
O=C(O)CCC(=O)c1ccc(-c2ccccc2)cc1	inactive	inactive	inactive	inactive	inactive	inactive	inactive	inactive	inactive	inactive	inactive	inactive	inactive	inactive	inactive	inactive	inactive	inactive
O=C1CCC(=O)N1CO	inactive	inactive	inactive	inactive	inactive	inactive	inactive	inactive	inactive	inactive	inactive	inactive	inactive	inactive	inactive	inactive	inactive	inactive
CCCCC(CC)CCC(CC(C)C)OS(=O)(=O)O (centres undefined)	inactive	inactive	inactive	inactive	inactive	inactive	inactive	inactive	inactive	inactive	inactive	inactive	inactive	inactive	inactive	inactive	inactive	inactive
CO	inactive	inactive	inactive	inactive	inactive	inactive	inactive	inactive	inactive	inactive	inactive	inactive	inactive	inactive	inactive	inactive	inactive	inactive
CC(C)=CCC/C(C)=C/CC/C(C)=C/CC/C=C(\C)CC/C=C(\C)CCC=C(C)C	inactive	0.01 nM (active)	inactive	inactive	inactive	–	inactive	inactive	inactive	inactive	inactive	inactive	–	inactive	inactive	inactive	inactive	–
CCOC(=O)c1cc(-c2ccccc2)nc2ccc(C)cc12	inactive	inactive	inactive	inactive	inactive	inactive	inactive	inactive	inactive	inactive	inactive	inactive	inactive	inactive	–	–	inactive	inactive
O=C(OCc1ccccc1)c1cccnc1	inactive	inactive	inactive	inactive	–	inactive	inactive	inactive	inactive	inactive	inactive	inactive	inactive	inactive	inactive	inactive	inactive	–
CC(C)OC(=O)Nc1ccc2nc(-c3cscn3)[nH]c2c1	inactive	inactive	inactive	inactive	–	inactive	inactive	inactive	inactive	inactive	inactive	inactive	inactive	inactive	inactive	inactive	inactive	inactive
CC1(O)CCC(C(C)(C)O)CC1 (centres undefined)	inactive	inactive	inactive	inactive	inactive	inactive	inactive	inactive	inactive	inactive	inactive	inactive	inactive	inactive	inactive	inactive	inactive	inactive
NC(=O)C1c2ccccc2CCc2ccccc21	inactive	inactive	inactive	inactive	inactive	inactive	–	–	–	inactive	inactive	inactive	inactive	inactive	inactive	inactive	inactive	inactive
O=C(O)CCC/C=C\C[C@@H]1[C@@H](/C=C/[C@@H](O)COc2cccc(Cl)c2)[C@H](O)C[C@@H]1O	inactive	inactive	inactive	inactive	–	inactive	inactive	inactive	inactive	inactive	inactive	inactive	inactive	inactive	inactive	inactive	inactive	inactive
Cc1cccc(Nc2ncccc2C(=O)O)c1C	inactive	inactive	inactive	inactive	inactive	inactive	inactive	inactive	inactive	inactive	inactive	inactive	inactive	inactive	–	–	inactive	inactive
COc1ccccc1N1CCN(CCCC(=O)c2ccc(F)cc2)CC1	inactive	inactive	inactive	inactive	–	inactive	inactive	inactive	inactive	inactive	inactive	inactive	inactive	inactive	inactive	inactive	inactive	–
